This is a sample that favours compounds with a hit; in the whole collection about 2.6% have one here.
FID counter: fluorescent intercalator displacement, NS3 helicase counter-screen | DNA fluorescent intercalator displacement, fluorescence | inhibition, % at 7.9 µM | 0.17% of 290,000 active | AID 1845; in the data active = inhibition above about 37%;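 also: higher means more ethidium bromide displaced from hairpin DNA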
IEC-6 cytotox: IEC-6 cytotoxicity, counter-screen for KLF5 inhibitors; luminescence viability; inhibition, % at 5 µM; 0.78% of 290,000 active; AID 1825
KLF5 inh: kruppel-like factor 5 inhibition. DLD-1 KLF5 promoter-luciferase reporter, luminescence. inhibition, % at 5 µM. 0.23% of 290,000 active. AID 1700;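 active = inhibition above a per-plate limit of that plate's mean compound inhibition plus 3 SD, cut at about 60% in these data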;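 also: higher means less KLF5 promoter-driven luciferase light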
BaF3 tox: parental Ba/F3 viability inhibition as JAK2V617F counter-screen | CellTiter-Glo ATP luminescence | inhibition, % at 5.6 µM | 1.1% of 220,000 active | AID 1486;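 active = inhibition above a per-campaign cutoff, the mean inhibition of all tested compounds plus 3 SD, cut at about 27% in these data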
GPR7 antag: human neuropeptides B/W receptor 1 antagonism | P48145 | GPR7-expressing cells, fluorescence antagonist assay | inhibition, % at 4.4 µM | 1.1% of 290,000 active | AID 1861; in the data active = inhibition above about 16%, passing the limit was not always enough;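 also: cells stimulated with the agonist NPW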
Target sequence (P48145 whole entry, looked up): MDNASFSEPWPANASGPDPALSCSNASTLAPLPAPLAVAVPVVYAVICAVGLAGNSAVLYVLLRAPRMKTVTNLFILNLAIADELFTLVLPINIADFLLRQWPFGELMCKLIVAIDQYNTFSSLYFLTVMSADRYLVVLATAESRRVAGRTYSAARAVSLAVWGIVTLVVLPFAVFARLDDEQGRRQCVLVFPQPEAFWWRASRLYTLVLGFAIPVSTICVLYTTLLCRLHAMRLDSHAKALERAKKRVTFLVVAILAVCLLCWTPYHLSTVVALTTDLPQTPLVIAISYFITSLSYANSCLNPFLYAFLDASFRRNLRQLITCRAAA
Ba/F3 V617F tox: loss of viability in JAK2V617F-driven Ba/F3 cells; inhibition, % at 5.6 µM; 1.1% of 220,000 active; Ba/F3 EpoR-JAK2V617F viability, ATP luminescence;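 active = inhibition above the campaign mean plus 3 SD over all tested compounds, cut at about 24% in these data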;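 also: cytokine-independent growth of Ba/F3 cells driven by EpoR plus mutant JAK2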
IEC-6 tox confirm: IEC-6 cytotoxicity, confirmation assay. shares compounds with IEC-6 cytotox. IEC-6 rat intestinal epithelial viability, luminescence. inhibition, % at 5 µM. 63% of 1,900 active. AID 1907
Of the large screens only hits and unclear results are named; the others gave an inactive call (follow-up assays come after a bar, where shown). Rule as the data show it, unless noted: active = inhibition above about 22%; inactive = the rest.

CN(/N=C/Cc1nnnn1-c1ccc(Cl)cc1)c1ccccc1	none
c1ccc(Cn2ccnc2-c2ccco2)cc1	none
COc1ccc(NC(=O)c2ccccc2OCc2ccc(F)cc2)c(OC)c1	none (no result: BaF3 tox, Ba/F3 V617F tox)
CCc1ccc(CNC(=O)Cc2ccc(NC(=O)C3=C(C)OCCS3)cc2)cc1	IEC-6 cytotox 77.8 (no result: BaF3 tox, Ba/F3 V617F tox) | IEC-6 tox confirm 53.0
O=C(Cn1c(CO)nc2ccccc21)Nc1cc(C(F)(F)F)ccc1N1CCOCC1	none
COc1ccc(C(=O)NC2CCCc3ccccc32)cc1[N+](=O)[O-] (configuration not stated)	IEC-6 cytotox 36.2 (no result: BaF3 tox, Ba/F3 V617F tox) | IEC-6 tox confirm inactive
O=C(Nc1cccc(NC(=O)c2ccccc2Cl)c1)c1ccc([N+](=O)[O-])o1	IEC-6 cytotox 101.0 (no result: BaF3 tox, Ba/F3 V617F tox) | IEC-6 tox confirm 48.9
Oc1cccc(Nc2c3ccccc3nc3ccccc23)c1	FID counter 42, IEC-6 cytotox 35 (no result: BaF3 tox, Ba/F3 V617F tox) | IEC-6 tox confirm 36
O=C(O)c1ccccc1NC(=O)c1ccccc1Nc1ccccc1	IEC-6 cytotox 34.7 (no result: BaF3 tox, Ba/F3 V617F tox) | IEC-6 tox confirm inactive
CC(=O)N(Cc1ccc(F)cc1)c1cccc(C)c1C	none
Cc1ccc2nc(SCc3nc4cc(Cl)ccc4c(=O)[nH]3)[nH]c2c1	none
Cc1ccc(C)c(N(C(=O)c2csnn2)C(C(=O)NC2CCCC2)c2ccncc2)c1 (configuration not stated)	none (no result: BaF3 tox, Ba/F3 V617F tox)
COc1ccccc1-c1nc(-c2ccccn2)no1	none
COc1ccc2nc(SCC(=O)NC3CCCCC3)[nH]c2c1	none (no result: BaF3 tox, Ba/F3 V617F tox)
Cc1cccc(NC(=O)c2ccc3ccccc3n2)c1C	none
CCC1=Nc2cc(C(=O)NCCCOC)ccc2Sc2ccccc21	IEC-6 cytotox 88, BaF3 tox 79, Ba/F3 V617F tox 77 | IEC-6 tox confirm 60
NC(=O)CN1C(=O)C(=O)N(Cc2ccccc2Cl)C1=O	IEC-6 cytotox 43.8 (no result: BaF3 tox, Ba/F3 V617F tox) | IEC-6 tox confirm inactive
CS(=O)(=O)N1CCN(c2ccc(NC(=O)c3ccc([N+](=O)[O-])o3)cc2)CC1	IEC-6 cytotox 24.6 | IEC-6 tox confirm 56.3
CC(C)CCN1C(Nc2ccccc2)=NC[C@@H]1Cc1ccccc1	none (no result: BaF3 tox, Ba/F3 V617F tox)
N=c1c(C(=O)NCC2CCCO2)cc2c(=O)n3ccccc3nc2n1Cc1ccccc1Cl (configuration not stated)	IEC-6 cytotox 30 (no result: BaF3 tox, Ba/F3 V617F tox) | IEC-6 tox confirm 24
O=C(Nc1ccccc1Cl)Nc1ccccc1Cl	none
CCc1ccc(OC)c(S(=O)(=O)Nc2ccc(Cc3ccncc3)cc2)c1	IEC-6 cytotox 25.1 (no result: BaF3 tox, Ba/F3 V617F tox) | IEC-6 tox confirm inactive
COc1ccc(N2CCc3c(C)nc4c(OC)cc(OC)cc4c32)cc1	none
N#Cc1c(NC(=O)c2ccc([N+](=O)[O-])o2)sc2c1CCC2	IEC-6 cytotox 39 (no result: BaF3 tox, Ba/F3 V617F tox) | IEC-6 tox confirm inactive
Cc1sc2nc(-c3ccccn3)[nH]c(=O)c2c1-c1ccccc1	IEC-6 cytotox 28 | IEC-6 tox confirm 33
CCn1c(NC2CCCCC2)nc2ccccc21	none
Cn1c(Cl)cnc1C1CC(=O)c2cc(Cl)ccc2O1 (configuration not stated)	IEC-6 cytotox 69.6, BaF3 tox 49.8, Ba/F3 V617F tox 55.4 | IEC-6 tox confirm inactive
O=C(Nc1ccc(N2CCN(Cc3ccccc3F)CC2)cc1)c1ccccc1[N+](=O)[O-]	none
Cc1cc[n+](C(C)C(=O)c2ccc(Cl)cc2)cc1 (configuration not stated)	none (no result: BaF3 tox, Ba/F3 V617F tox)
Cc1ccc(N(C)S(=O)(=O)c2ccc(-c3cc(C)no3)s2)cc1	IEC-6 cytotox 41.3 (no result: BaF3 tox, Ba/F3 V617F tox) | IEC-6 tox confirm inactive
CC(=O)NC1=NN(C(C)=O)C(C)(c2cccs2)S1 (configuration not stated)	IEC-6 cytotox 56.5, BaF3 tox 61.6, Ba/F3 V617F tox 62.1 | IEC-6 tox confirm 38.0
O=c1/c(=C/c2ccc(O)c([N+](=O)[O-])c2)sc2nc3ccccc3n12	none
COC(=O)c1ccc(C)c(NS(=O)(=O)c2ccc(OC)cc2)c1	IEC-6 cytotox 87, BaF3 tox 75, Ba/F3 V617F tox 80 | IEC-6 tox confirm 59
COc1ccccc1-n1c(SCc2cc(=O)oc3cc(O)ccc23)nc2ccccc2c1=O	none
CC(C)CN(C(=O)CSc1nn(-c2ccc(Cl)cc2)c(=S)s1)C1CCS(=O)(=O)C1 (configuration not stated)	none
O=C(/C=C/c1ccc(O)cc1)c1ccc(NC2=C(N3CCCCC3)C(=O)c3ccccc3C2=O)cc1	none
Cc1ccc(-n2nc(C(=O)N3CCOCC3)cc2-c2ccc(Cl)cc2)cc1	none
CCOC(=O)c1ccccc1NC(=O)CN(c1ccccc1OCC)S(C)(=O)=O	none
CC(C)CNC(=O)c1oc2ccccc2c1COc1ccccc1	none
CCCC(=O)NC(c1ccccc1Cl)c1c(O)ccc2ccccc12 (configuration not stated)	none
COc1ccc(Nc2nc(-c3ccncc3)nc3ccccc23)cc1	IEC-6 cytotox 30 (no result: BaF3 tox, Ba/F3 V617F tox) | IEC-6 tox confirm inactive
COc1ccc(Nc2c3ccccc3nc3ccccc23)cc1	IEC-6 cytotox 74 (no result: BaF3 tox, Ba/F3 V617F tox) | IEC-6 tox confirm 31
O=c1[nH]c(=S)[nH]c2nc(-c3cccs3)cc(C(F)(F)F)c12	none (no result: BaF3 tox, Ba/F3 V617F tox)
CCS(=O)(=O)N1Cc2ccccc2CC1C(=O)Nc1nccs1 (configuration not stated)	none
Cc1ccccc1-c1ocnc1C(=O)Nc1ccccc1NC(=O)c1ccccn1	IEC-6 cytotox 22.8 (no result: BaF3 tox, Ba/F3 V617F tox) | IEC-6 tox confirm inactive
O=C(Nc1ccc(N2CCCC2)c(Cl)c1)c1ccc([N+](=O)[O-])o1	IEC-6 cytotox 70.9, Ba/F3 V617F tox 74.8 | IEC-6 tox confirm 36.4
COc1ccc(C(c2nnnn2C2CCCCC2)N2CCN(c3ccc(OC)cc3)CC2)cc1 (configuration not stated)	none
Nc1nnc(SC2CCCC2)s1	none
CCN(CC)CCCN(C(=O)c1ccco1)c1nc(-c2ccc(C)cc2)cs1	none
O=C(N/N=C/c1cccs1)c1cccnc1	none
CC(C(=O)c1ccc(-c2ccccc2)cc1)[n+]1cccc(C(N)=O)c1 (configuration not stated)	none (no result: BaF3 tox, Ba/F3 V617F tox)
CN(C)CCn1c2ccccc2c2nc3ccc([N+](=O)[O-])cc3cc21	FID counter 48.4, IEC-6 cytotox 81.9, BaF3 tox 71.2, Ba/F3 V617F tox 86.5 | IEC-6 tox confirm 50.8
CC(C)Oc1ccc(CNC(=S)Nc2ccccc2)cc1Cl	none (no result: BaF3 tox, Ba/F3 V617F tox)
CCCC(=O)N1CCN(c2ccc(NC(=O)c3ccc([N+](=O)[O-])o3)cc2)CC1	IEC-6 cytotox 90.5, BaF3 tox 45.0, Ba/F3 V617F tox 90.2 | IEC-6 tox confirm 44.8
COc1ccc(S(=O)(=O)Nc2cc(C(C)C)c(O)cc2C)cc1	none
CC(C)OCCCNC1=C(Cl)C(=O)c2ccccc2C1=O	IEC-6 cytotox 50.7 | IEC-6 tox confirm inactive
O=C(O)CSc1cc(NS(=O)(=O)c2ccc(Br)cc2)c2ccccc2c1O	IEC-6 cytotox 54 (no result: BaF3 tox, Ba/F3 V617F tox) | IEC-6 tox confirm inactive
Cc1c(C(=O)N2CCOCC2)[nH]c2c1C(=O)CC(c1ccccc1Cl)C2 (configuration not stated)	IEC-6 cytotox 60, BaF3 tox 84, Ba/F3 V617F tox 85 | IEC-6 tox confirm 48
O=C(Cc1cccc(C(F)(F)F)c1)Nc1ccccc1	none
CN1CCc2c(sc(NC(=O)c3ccco3)c2C(N)=O)C1	none (no result: BaF3 tox, Ba/F3 V617F tox)
CCOCCCNC(=O)c1cc(-c2cccnc2)nc2ccc(S(=O)(=O)N3CCC(C)CC3)cc12	IEC-6 cytotox 24 (no result: BaF3 tox, Ba/F3 V617F tox) | IEC-6 tox confirm inactive
CCN(CC)CCCNC1=C(Cl)C(=O)c2ccccc2C1=O	IEC-6 cytotox 88.1 | IEC-6 tox confirm 77.0

Bioassay records (PubChem)
